This passage reports growth results from PubChem BioAssay (NCI).

SMILES strings stand for the structures. The panel holds about 83,000 compounds, 20% with a hit somewhere; the sample as a whole holds those more often.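 Cells were grown in 96-well plates and exposed to the test compound at a single concentration for 48 hours; results are reported as percent growth, with values below 10 considered active.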 A number with no mark means an inactive call. Calls of active or inactive are those of the source.

Some test systems named below: SK-MEL-2 melanoma; EKVX NSCLC; SN12C renal; UO-31 renal; TK-10 renal; ACHN renal; CAKI-1 renal; A498 renal; CCRF-CEM leukemia; MOLT-4 leukemia; SR leukemia; RPMI-8226 leukemia; OVCAR-8 ovarian; OVCAR-5 ovarian; OVCAR-4 ovarian; SK-OV-3 ovarian; IGROV1 ovarian; OVCAR-3 ovarian; HS 578T breast; NCI/ADR-RES ovarian.
Holding throughout (assay): NCI-60 one-dose screen, 48 h (100 = growth as untreated, 0 = no growth, -100 = all killed)
What all share (conditions): 10 µM unless noted

As for `Cc1ccc2c(C(C[N+](=O)[O-])c3ccccc3)c(-c3ccccc3)[nH]c2c1` (stereo not drawn), the growth was 1.05% [9.5 µM] (active) with SK-MEL-2 melanoma; 42.3% [9.5 µM] with EKVX NSCLC; 42.2% [9.5 µM] with SN12C renal; 35% [9.5 µM] with UO-31 renal; 43.7% [9.5 µM] in the assay with TK-10 renal; 36.7% [9.5 µM] in the assay on ACHN renal. Further, the growth was 21.5% [9.5 µM] in the assay with CAKI-1 renal; -1.59% [9.5 µM] (active) in the assay on A498 renal; 19.5% [9.5 µM] in the assay with CCRF-CEM leukemia; 21.2% [9.5 µM] in the assay on MOLT-4 leukemia; 25.4% [9.5 µM] in the assay with SR leukemia; 24.4% [9.5 µM] in the assay with RPMI-8226 leukemia. The growth was 29.6% [9.5 µM] in the assay with OVCAR-8 ovarian; 52.2% [9.5 µM] with OVCAR-5 ovarian; 59.8% [9.5 µM] in the assay with OVCAR-4 ovarian; 19.3% [9.5 µM] in the assay with SK-OV-3 ovarian; 27.4% [9.5 µM] with IGROV1 ovarian; 3.85% [9.5 µM] (active) in the assay with OVCAR-3 ovarian. In addition, the growth with HS 578T breast is 1.97% [9.5 µM] (active); with NCI/ADR-RES ovarian it was 10.9% [9.5 µM].
Regarding `C(=N/Nc1ncc(-c2cc3cc(-c4ccccc4)ccc3o2)s1)/c1cccs1`, the growth was 99.7% with SK-MEL-2 melanoma; 94.9% in the assay on EKVX NSCLC; 87.6% in the assay with SN12C renal; 84.8% with UO-31 renal; 97.5% in the assay on TK-10 renal; 97.9% in the assay with ACHN renal. The growth in the assay on CAKI-1 renal is 103%; with A498 renal, 32.5%; with CCRF-CEM leukemia it was 97.5%; in the assay on MOLT-4 leukemia, 96.5%; with SR leukemia, 79%; in the assay on RPMI-8226 leukemia, 70.4%. For the same compound, the growth in the assay with OVCAR-8 ovarian is 99.5%; in the assay on OVCAR-5 ovarian, 93.9%; in the assay with OVCAR-4 ovarian it was 89.6%; in the assay on SK-OV-3 ovarian, 113%; in the assay on IGROV1 ovarian it was 102%; in the assay with OVCAR-3 ovarian, 97.1%. Further, the growth with HS 578T breast is 107%; with NCI/ADR-RES ovarian it was 101%.
Turning to `O=C(O)c1c(=O)cccc2ssc12`, the growth is 11.6% in the assay on SK-MEL-2 melanoma; 11% in the assay with EKVX NSCLC; 14.3% with SN12C renal; 21.7% with UO-31 renal; 4.78% (active) in the assay with TK-10 renal; 3.95% (active) in the assay on ACHN renal. Moreover, the growth in the assay on CAKI-1 renal is 68.5%; in the assay with A498 renal, -76.8% (active); with CCRF-CEM leukemia, 4.61% (active); in the assay with MOLT-4 leukemia it was -23.3% (active); in the assay on SR leukemia, -9.58% (active); in the assay with RPMI-8226 leukemia it was 4.35% (active). Moreover, the growth with OVCAR-8 ovarian is 24.1%; in the assay with OVCAR-5 ovarian it was -52.8% (active); in the assay on OVCAR-4 ovarian, -37.1% (active); in the assay on SK-OV-3 ovarian, 39.1%; in the assay with IGROV1 ovarian, 76.1%; in the assay with OVCAR-3 ovarian, -34.3% (active). Moreover, the results for the growth with HS 578T breast and in the assay on NCI/ADR-RES ovarian were 22.4% and 29.2%, respectively.
For `Fc1ccc2[nH]cc(SSc3c[nH]c4ccc(F)cc34)c2c1`, the growth in the assay on SK-MEL-2 melanoma is 62.8%; in the assay with EKVX NSCLC, 14.2%; in the assay on SN12C renal, 65.1%; in the assay on UO-31 renal, 21.5%; with TK-10 renal, 84.6%; in the assay with ACHN renal, 55.1%. The growth is 32.6% in the assay on CAKI-1 renal; 35% with A498 renal; 15.9% with CCRF-CEM leukemia; 14% with MOLT-4 leukemia; -29.4% (active) in the assay on SR leukemia; -14% (active) in the assay with RPMI-8226 leukemia. Besides, the growth is 40.5% with OVCAR-8 ovarian; 46.8% in the assay with OVCAR-5 ovarian; 46.6% in the assay on OVCAR-4 ovarian; 95.2% in the assay on SK-OV-3 ovarian; 77.8% with IGROV1 ovarian; 50.5% in the assay on OVCAR-3 ovarian. The growth with NCI/ADR-RES ovarian was 17.4%.
Regarding `O=[N+]([O-])c1ccc(Nc2nc(NCCN3CCOCC3)ncc2[N+](=O)[O-])cc1`, the growth in the assay on SK-MEL-2 melanoma is 93.7%; in the assay with EKVX NSCLC, 88.2%; in the assay with SN12C renal, 90.2%; in the assay on UO-31 renal, 63.9%; in the assay on TK-10 renal, 76.5%; in the assay with ACHN renal, 80.9%. Besides, the growth in the assay on CAKI-1 renal is 56.7%; in the assay on A498 renal, 79.1%; in the assay with CCRF-CEM leukemia, 98.1%; with MOLT-4 leukemia it was 103%; in the assay on SR leukemia, 107%; with RPMI-8226 leukemia it was 100%. For the same compound, the growth in the assay with OVCAR-8 ovarian is 99.5%; in the assay on OVCAR-5 ovarian, 98.6%; in the assay on OVCAR-4 ovarian, 85.4%; in the assay with SK-OV-3 ovarian, 93.4%; in the assay with IGROV1 ovarian, 81%; with OVCAR-3 ovarian it was 102%. The values for the growth in the assay on HS 578T breast and in the assay with NCI/ADR-RES ovarian were 87.8% and 89.8%, respectively.
For the compound `Cc1cc(N2CCOCC2)nc(NCc2cc(Nc3ccnc4cc(Cl)ccc34)ccc2F)n1`, the growth in the assay on SK-MEL-2 melanoma was -61.6% (active); in the assay with EKVX NSCLC, 9.33% (active); in the assay on SN12C renal, -72.7% (active); in the assay on UO-31 renal it was -50.8% (active); in the assay with TK-10 renal, -14.7% (active); in the assay with ACHN renal, -12.9% (active). The growth with CAKI-1 renal was 3.58% (active); in the assay with A498 renal, -57.8% (active); in the assay on CCRF-CEM leukemia it was -10.4% (active); in the assay with MOLT-4 leukemia, -30.3% (active); in the assay on SR leukemia it was -41.3% (active); in the assay on RPMI-8226 leukemia it was -40.4% (active). Besides, the growth is -48.9% (active) in the assay with OVCAR-8 ovarian; -17.2% (active) in the assay on OVCAR-5 ovarian; 3.65% (active) in the assay on OVCAR-4 ovarian; -40.8% (active) with SK-OV-3 ovarian; -14.1% (active) in the assay on IGROV1 ovarian; -94.2% (active) in the assay on OVCAR-3 ovarian. Also, the growth in the assay on HS 578T breast is -14.2% (active); in the assay with NCI/ADR-RES ovarian it was -56.9% (active).
In the case of `CNc1ccc(-c2cc(=O)oc3ccc(Cl)cc23)cc1`, the growth in the assay with SK-MEL-2 melanoma was 33.7%; in the assay with EKVX NSCLC it was 40.1%; in the assay on SN12C renal, 29.9%; with UO-31 renal, 47.7%; with TK-10 renal, 50%; in the assay with ACHN renal, 37%. The growth with CAKI-1 renal was 34.4%; in the assay with A498 renal, -3.47% (active); in the assay on CCRF-CEM leukemia, 14.4%; with MOLT-4 leukemia it was 11.3%; in the assay with SR leukemia it was 9.27% (active); with RPMI-8226 leukemia, 18.7%. Moreover, the growth with OVCAR-8 ovarian was 16.6%; in the assay on OVCAR-5 ovarian it was 55.6%; in the assay on OVCAR-4 ovarian, 62.6%; in the assay with SK-OV-3 ovarian, 9.16% (active); in the assay on IGROV1 ovarian, 50.1%; in the assay with OVCAR-3 ovarian, 9.85% (active). Besides, in the assay with NCI/ADR-RES ovarian, the growth was 12.4%.
With `O=[N+]([O-])c1cnc(N2CCN(CC3CC3)CC2)nc1N1CCN(CC2CC2)CC1`, the growth is 98.5% in the assay on SK-MEL-2 melanoma; 86.5% with EKVX NSCLC; 98.2% with SN12C renal; 80.2% with UO-31 renal; 102% with TK-10 renal; 104% with ACHN renal. Further, the growth is 92.5% in the assay with CAKI-1 renal; 86.6% with A498 renal; 106% in the assay with CCRF-CEM leukemia; 103% in the assay on MOLT-4 leukemia; 115% in the assay with SR leukemia; 100% with RPMI-8226 leukemia. Also, the growth with OVCAR-8 ovarian was 104%; with OVCAR-5 ovarian, 92.2%; in the assay on OVCAR-4 ovarian, 95%; with SK-OV-3 ovarian it was 111%; in the assay on IGROV1 ovarian it was 90.6%; in the assay with OVCAR-3 ovarian it was 98.6%. Moreover, the values for the growth in the assay with HS 578T breast and in the assay with NCI/ADR-RES ovarian were 77.5% and 90.2%, respectively.
